# According to PubChem BioAssay (NCI):
# The panel holds about 83,000 compounds, 20% with a hit somewhere; the sample as a whole holds those more often.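 Single-dose data. Exposure time 48 hours. Values below 10 considered active.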 Values without a mark were called inactive. Active and inactive are the calls of the source.
# Columns and labels:
# Assay in all cases: NCI-60 one-dose screen, 48 h (100 = growth as untreated, 0 = no growth, -100 = all killed)
# [1] = test system: HT29 colon; conditions: 10 µM unless noted
# [2] = test system: SNB-75 CNS; conditions: 10 µM unless noted
# [3] = test system: SNB-19 CNS; conditions: 10 µM unless noted
# [4] = test system: U251 CNS; conditions: 10 µM unless noted
# [5] = test system: PC-3 prostate; conditions: 10 µM unless noted
# [6] = test system: SK-MEL-5 melanoma; conditions: 10 µM unless noted
# [7] = test system: UACC-62 melanoma; conditions: 10 µM unless noted
# [8] = test system: LOX IMVI melanoma; conditions: 10 µM unless noted
# [9] = test system: SK-MEL-28 melanoma; conditions: 10 µM
# [10] = test system: SK-MEL-2 melanoma; conditions: 10 µM unless noted
# [11] = test system: SN12C renal; conditions: 10 µM unless noted
# [12] = test system: UO-31 renal; conditions: 10 µM unless noted
# [13] = test system: TK-10 renal; conditions: 10 µM unless noted
# [14] = test system: CAKI-1 renal; conditions: 10 µM unless noted
# [15] = test system: A498 renal; conditions: 10 µM unless noted
# [16] = test system: CCRF-CEM leukemia; conditions: 10 µM unless noted
# [17] = test system: MOLT-4 leukemia; conditions: 10 µM unless noted
# [18] = test system: SR leukemia; conditions: 10 µM unless noted
# [19] = test system: ACHN renal; conditions: 10 µM unless noted
# [20] = test system: EKVX NSCLC; conditions: 10 µM unless noted
Compound,growth [1],growth [2],growth [3],growth [4],growth [5],growth [6],growth [7],growth [8],growth [9],growth [10],growth [11],growth [12],growth [13],growth [14],growth [15],growth [16],growth [17],growth [18],growth [19],growth [20] [%]
COc1ccc(OC)c(N(CCN2C(=O)c3ccccc3C2=O)C(=O)CCl)c1,12.5%,87.4%,114%,60.9%,31.9%,94%,70.5%,-11.8% (active),100%,72.3%,90.5%,-92.1% (active),110%,29.9%,72.4%,-57.4% (active),54.6%,-48.6% (active),–,–
COC(=O)C1(C)COP(=O)(Nc2ccc(OC)cc2)OC1 (stereo not drawn),101%,92.1%,103%,104%,99.8%,105%,108%,96.3%,108%,96.4%,102%,82.7%,108%,99.2%,101%,102%,99.2%,93.2%,104%,–
COc1ccc(-n2c(C(O)c3ccccc3)n[nH]c2=S)cc1 (stereo not drawn),113%,89.6%,99.7%,91.2%,120%,107%,88.2%,91.4%,115%,96.7%,88.2%,79.6%,101%,–,103%,98.4%,83.4%,–,95.5%,–
CCOC(=O)c1c(Cl)c2c(n1Cc1ccccc1)-c1oncc1CCC2,25.8%,69.1%,83.2%,64.5%,65.6%,53.1%,49.2%,66.7%,44.7%,52.7%,63.9%,72.4%,98.9%,59.5%,56.9%,59.7%,52.6%,0.79% (active),–,–
COc1ccc(/C=C2\SC(=Nc3ccccc3)NC2=O)cc1,-89.2% (active),-97.9% (active),-50% (active),-90.1% (active),-73.5% (active),-97.2% (active),-91% (active),-82.9% (active),-100% (active),-84.8% (active),-39.9% (active),-98.3% (active),-92.3% (active),–,-92.5% (active),-53.6% (active),-59% (active),-33% (active),-70.9% (active),–
O=C(Nc1ccc(C23CC4CC(CC(c5ccccc5)(C4)C2)C3)cc1)c1cccs1,53.8%,98.6%,91.9%,69.8%,60%,56.1%,63.8%,76.5%,79.5%,75.6%,66.7%,66.5%,76.9%,77.6%,65.4%,56.8%,57.7%,38.7%,76.9%,–
COc1ccc(CN2CCCC(C(=O)c3ccc(C(F)(F)F)cc3)C2)c(O)c1 (stereo not drawn),1.6% (active),-1.83% (active),44.1%,18.5%,25.6%,19.6%,28.3%,25.5%,36.4%,-43.2% (active),31.8%,26.4%,34.6%,32.6%,15.2%,8.95% (active),13.6%,3.77% (active),38%,–
O=C(NC1CCN(Cc2ccccc2)CC1)c1cc(C(=O)NC2CCN(Cc3ccccc3)CC2)cc(C(=O)NC2CCN(Cc3ccccc3)CC2)c1,75%,68%,85.7%,72.4%,74.4%,85.2%,84.9%,-69.6% (active),95.6%,73.6%,69.2%,-29.8% (active),80.8%,12.2%,96.1%,2.34% (active),45.8%,20.1%,94.5%,–
c1ccc2cc3c(Nc4ccc(N5CCOCC5)cc4)ccnc3cc2c1,98.1%,101%,94.3%,94.7%,81.8%,89.6%,95.6%,96.6%,111%,101%,94.5%,81.2%,107%,92.8%,77.6%,77.4%,78.1%,81.3%,–,–
COc1cc(-c2c3c(cn2S(=O)(=O)c2ccccc2)-c2nc(N)sc2CC3)cc(OC)c1OC,9% (active),12.1%,29%,25.8%,41.8%,14.1%,51.1%,38.4%,68.6%,54.3%,54.1%,30.5%,53.4%,34.2%,21.1%,7.05% (active),23.5%,9.55% (active),–,–
C#CCn1cc(C=C2C(=O)NC(=O)NC2=O)c2cc(Cl)ccc21,116%,92.9%,78.8%,82.1%,92%,81.9%,65.3%,73.2%,–,98.1%,81.3%,67.5%,118%,72%,-53.3% (active),82.2%,77.9%,–,97.4%,90.9
CCCCC(O)(c1ccc(Cl)cc1)C(CN1CCOCC1)c1ccc(Cl)cc1 (stereo not drawn),53.7%,39.6%,60.1%,23.1%,17.6%,13.3%,31.1%,33.9%,54.1%,50.1%,9.55% (active),16.1%,52.9%,26.5%,36%,22.3%,6.34% (active),5.35% (active),–,–
NC1(N2SC(S)=C3CCCC=C32)CCCCC1,97.1%,91.7%,96.9%,101%,109%,104%,104%,94.7%,114%,111%,104%,78.6%,99.5%,97%,101%,105%,87%,86.9%,102%,–
CSc1nc2c(c(=O)[nH]1)N=C1c3ccccc3C(=O)C1C(c1ccccc1)N2 (stereo not drawn),5.89% (active),34.3%,39.8%,37.5%,54.5%,16.1%,37.8%,51.9%,54%,59%,68.7%,70%,67.8%,–,45.3%,29%,20%,-35.6% (active),48.7%,–
COc1ccc(-c2cc(=O)c3c(OC)c4ccoc4c(/C=C/C=O)c3o2)cc1,79.1%,-1.37% (active),49%,16.4%,21.3%,32.1%,67.1%,-11.8% (active),89.1%,75.4%,13%,44.1%,68.7%,95.1%,78.8%,0.782% (active),-8.67% (active),-8.77% (active),75.4%,–
CN1CCN(c2nc(Nc3ccc(O)cc3)nc3ccccc23)CC1,43.4%,75.2%,55.9%,33.9%,60%,46.1%,49.2%,20.1%,66.2%,76.8%,63.8%,57.3%,71.9%,–,85.2%,93.4%,98.4%,87%,49.5%,–
CCOc1c(Br)cc(C2C(C(=O)OC)=CN(C)C=C2C(=O)OC)cc1OC,6.47% (active),47.3%,89%,51%,60.7%,19.6%,71.3%,54.9%,–,65.7%,78%,38.2%,69.3%,75.8%,99%,72.7%,59.6%,8.75% (active),64.4%,–
COC(=O)C1=C(C)NC(C)=C(C(=O)OC)C(N2C(=O)CCC2=O)C1 (stereo not drawn),98.5%,77.3%,99.9%,87.7%,84.6%,102%,83.8%,82.4%,–,99.1%,88.7%,81.9%,123%,92.6%,109%,35.3%,78.1%,37.3%,99%,–
CCCC(=O)CC(C)=O.CCCC(=O)CC(C)=O.[Cu],94.9%,116%,110%,99.9%,76.3%,103%,105%,–,106%,113%,110%,102%,–,103%,122%,107%,99.2%,85.6%,105%,106
CC/C(=C(\CC)c1ccc(OCC[N+](C)(C)C)cc1)c1ccc(OC)cc1,39.5%,31.2%,27.1%,21.6%,41.6%,44.1%,42.2%,73.2%,–,98.8%,51.1%,98.2%,–,104%,53%,60.1%,65%,69.3%,98%,95.6
COc1cccc(C(=O)NC(c2ccc(C)cc2)c2cc(Cl)c3cccnc3c2O)c1 (stereo not drawn),24.1%,28.8%,12.5%,3.81% (active),22.8%,-56.8% (active),-20% (active),6.79% (active),–,22.8%,12.6%,-18.9% (active),27%,-3.64% (active),23.1%,8.88% (active),11.4%,11.3%,10.6%,–
CN1CCN(Cc2ccc(NC(=O)c3cncc(C#Cc4nc(N)nc5[nH]ncc45)c3)cc2C(F)(F)F)CC1,55.3%,85%,108%,107%,108%,90.2%,89.3%,88.1%,–,92.4%,89.7%,122%,126%,66.5%,102%,5.35% (active),8.02% (active),–,–,109
O=C(Nc1ccc(F)cc1F)c1cc(Cl)ccc1O,31.4%,-8.57% (active),16.2%,3.34% (active),6.06% (active),-67.5% (active),7.39% (active),–,25.3%,-25.6% (active),2.94% (active),-0.334% (active),17.4%,-14.7% (active),-34.4% (active),15.4%,8.79% (active),–,4.87% (active),34.2
